# Data reported in PubChem BioAssay AID1159580 (chemical genetic matrix, 2015).
# The campaign covered roughly 5,500 compounds. About 2,000 (36%) were called active. Another 18% or so got no clear call; they are omitted. The list shows a part of the results. Values without a mark were called inactive. Rule as the data show it: active = normalized growth mostly below about 0.91 (no sharp cut-off); inconclusive = no clear call, values can overlap the other calls; inactive = mostly above about 0.92.
# Test: chemical genetic growth profiling, strain panel (AID 1159580);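 also: tested at 20 µM; growth read once vehicle control cultures reached saturation at 30 °C; 1 = growth at the plate median or of vehicle wells; lower values mean less growth of the strain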
# Conditions: growth OD
# [1] = S. cerevisiae deletion strains, locus YBR021W, strain FUR4, hits give low values
# [2] = S. cerevisiae deletion strains, locus YBR229C, strain ROT2, hits give low values
# [3] = S. cerevisiae deletion strains, locus YCL029C, strain bik1, hits give low values
# [4] = S. cerevisiae deletion strains, locus YDL035C, strain GPR1, hits give low values
# [5] = S. cerevisiae deletion strains, locus YDL074C, strain BRE1, hits give low values
# [6] = S. cerevisiae deletion strains, locus YDL101C, strain DUN1, hits give low values
# [7] = S. cerevisiae deletion strains, locus YDL134C, strain PPH21, hits give low values
# [8] = S. cerevisiae deletion strains, locus YDL185W, strain tfp1, hits give low values
# [9] = S. cerevisiae deletion strains, locus YDL192W, strain arf1, hits give low values
# [10] = S. cerevisiae deletion strains, locus YDR101C, strain arx1, hits give low values
# [11] = S. cerevisiae deletion strains, locus YDR162C, strain NBP2, hits give low values
# [12] = S. cerevisiae deletion strains, locus YDR318W, strain mcm21, hits give low values
# [13] = S. cerevisiae deletion strains, locus YDR388W, hits give low values
# [14] = S. cerevisiae deletion strains, locus YDR502C, strain sam2, hits give low values
# [15] = S. cerevisiae deletion strains, locus YEL061C, strain CIN8, hits give low values
# [16] = S. cerevisiae deletion strains, locus YER110C, hits give low values
# [17] = S. cerevisiae deletion strains, locus YER155C, strain BEM2, hits give low values
# [18] = S. cerevisiae deletion strains, locus YER167W, strain BCK2, hits give low values
# [19] = S. cerevisiae deletion strains, locus YGL078C, strain dbp3, hits give low values
# [20] = S. cerevisiae deletion strains, locus YGL086W, strain mad1, hits give low values
# [21] = S. cerevisiae deletion strains, locus YGL248W, strain PDE1, hits give low values
# [22] = S. cerevisiae deletion strains, locus YGR135W, strain pre9, hits give low values
# [23] = S. cerevisiae deletion strains, locus YGR229C, strain SMI1, hits give low values
# [24] = S. cerevisiae deletion strains, locus YGR252W, strain gcn5, hits give low values
# [25] = S. cerevisiae deletion strains, locus YHR030C, strain SLT2, hits give low values
# [26] = S. cerevisiae deletion strains, locus YHR079C, strain IRE1 (second series), hits give low values
# [27] = S. cerevisiae deletion strains, locus YHR094C, strain hxt1, hits give low values
# [28] = S. cerevisiae deletion strains, locus YHR129C, strain ARP1, hits give low values
# [29] = S. cerevisiae deletion strains, locus YHR200W, strain rpn10, hits give low values
# [30] = S. cerevisiae deletion strains, locus YIL066C, strain RNR3, hits give low values
# [31] = S. cerevisiae deletion strains, locus YIL073C, strain SPO22, hits give low values
# [32] = S. cerevisiae deletion strains, locus YIL125W, strain kgd1, hits give low values
# [33] = S. cerevisiae deletion strains, locus YIR030C, strain dcg1, hits give low values
# [34] = S. cerevisiae deletion strains, locus YJL095W, strain BCK1, hits give low values
# [35] = S. cerevisiae deletion strains, locus YJL134W, strain LCB3, hits give low values
# [36] = S. cerevisiae deletion strains, locus YJL168C, strain set2, hits give low values
# [37] = S. cerevisiae deletion strains, locus YJL187C, strain SWE1 (second series), hits give low values
# [38] = S. cerevisiae deletion strains, locus YKL009W, strain mrt4, hits give low values
# [39] = S. cerevisiae deletion strains, locus YKL068W, hits give low values
# [40] = S. cerevisiae deletion strains, locus YKL085W, strain MDH1 (second series), hits give low values
# [41] = S. cerevisiae deletion strains, locus YKL085W, strain MDH1, hits give low values
# [42] = S. cerevisiae deletion strains, locus YKR001C, strain vps1, hits give low values
# [43] = S. cerevisiae deletion strains, locus YLR039C, strain RIC1, hits give low values
# [44] = S. cerevisiae deletion strains, locus YLR058C, strain SHM2, hits give low values
# [45] = S. cerevisiae deletion strains, locus YLR102C, strain apc9, hits give low values
# [46] = S. cerevisiae deletion strains, locus YLR268W, strain sec22, hits give low values
# [47] = S. cerevisiae deletion strains, locus YLR371W, strain rom2, hits give low values
# [48] = S. cerevisiae deletion strains, locus YLR418C, strain cdc73, hits give low values
# [49] = S. cerevisiae deletion strains, locus YML016C, strain PPZ1, hits give low values
# [50] = S. cerevisiae deletion strains, locus YML032C, strain rad52, hits give low values
# [51] = S. cerevisiae deletion strains, locus YML124C, strain tub3, hits give low values
# [52] = S. cerevisiae deletion strains, locus YMR078C, strain ctf18, hits give low values
# [53] = S. cerevisiae deletion strains, locus YMR223W, strain ubp8, hits give low values
# [54] = S. cerevisiae deletion strains, locus YMR307W, strain GAS1, hits give low values
# [55] = S. cerevisiae deletion strains, locus YNL067W, strain RPL9B, hits give low values
# [56] = S. cerevisiae deletion strains, locus YNL233W, strain BNI4, hits give low values
# [57] = S. cerevisiae deletion strains, locus YNL250W, strain rad50, hits give low values
# [58] = S. cerevisiae deletion strains, locus YNL271C, strain bni1, hits give low values
# [59] = S. cerevisiae deletion strains, locus YNL298W, strain CLA4, hits give low values
# [60] = S. cerevisiae deletion strains, locus YNL307C, strain MCK1, hits give low values
# [61] = S. cerevisiae deletion strains, locus YNR052C, strain pop2, hits give low values
# [62] = S. cerevisiae deletion strains, locus YOL012C, strain htz1
# [63] = S. cerevisiae deletion strains, locus YOL147C, strain pex11, hits give low values
# [64] = S. cerevisiae deletion strains, locus YOR061W, strain CKA2, hits give low values
# [65] = S. cerevisiae deletion strains, locus YOR069W, strain VPS5, hits give low values
# [66] = S. cerevisiae deletion strains, locus YOR136W, strain idh2, hits give low values
# [67] = S. cerevisiae deletion strains, locus YOR144C, strain elg1, hits give low values
# [68] = S. cerevisiae deletion strains, locus YOR184W, strain ser1, hits give low values
# [69] = S. cerevisiae deletion strains, locus YOR316C, strain cot1, hits give low values
# [70] = S. cerevisiae deletion strains, locus YPL241C, strain CIN2, hits give low values
# [71] = S. cerevisiae deletion strains, locus YPR119W, strain clb2, hits give low values
# [72] = S. cerevisiae deletion strains, locus YPR141C, strain kar3, hits give low values
# [73] = S. cerevisiae deletion strains, locus YPR163C, strain tif3, hits give low values
# [74] = S. cerevisiae deletion strains, locus YPR167C, strain met16, hits give low values
# [75] = S. cerevisiae deletion strains, strain wtn01, hits give low values
structure (smiles),measurement,setting,value
C=C1C([C@]2(C)C(CC(=O)OC)[C@@](C)(COC(C)=O)OC(=O)C[C@@H]2OC(C)=O)[C@@H](OC=O)[C@H](OC(=O)C(O)C(C)CC)[C@@]2(C)[C@H](c3ccoc3)CC(=O)C12O (some centres undefined),normalized growth,[1],0.996
same,normalized growth,[2],1
same,normalized growth,[3],1.02
same,normalized growth,[4],1.01
same,normalized growth,[5],1.02
same,normalized growth,[6],1.02
same,normalized growth,[7],1.01
same,normalized growth,[8],1.01
same,normalized growth,[9],1.01
same,normalized growth,[10],1
same,normalized growth,[11],1.02
same,normalized growth,[12],1.01
same,normalized growth,[13],0.998
same,normalized growth,[14],1.01
same,normalized growth,[15],1
same,normalized growth,[16],1.01
same,normalized growth,[17],1.01
same,normalized growth,[18],1
same,normalized growth,[19],1.02
same,normalized growth,[20],1
same,normalized growth,[21],1.01
same,normalized growth,[22],1.04
same,normalized growth,[23],1.06
same,normalized growth,[24],1.03
same,normalized growth,[25],1.01
same,normalized growth,[26],1.02
same,normalized growth,[27],1.01
same,normalized growth,[28],1.01
same,normalized growth,[29],0.995
same,normalized growth,[30],1.01
same,normalized growth,[31],1.09
same,normalized growth,[32],1
same,normalized growth,[33],1.01
same,normalized growth,[34],1.04
same,normalized growth,[35],1.01
same,normalized growth,[36],1.01
same,normalized growth,[37],1.02
same,normalized growth,[38],0.994
same,normalized growth,[39],1.01
same,normalized growth,[40],0.999
same,normalized growth,[41],0.999
same,normalized growth,[42],1.02
same,normalized growth,[43],1.09
same,normalized growth,[44],1.01
same,normalized growth,[45],1.01
same,normalized growth,[46],1
same,normalized growth,"S. cerevisiae deletion strains, locus YLR342W, strain FKS1 (second series), hits give low values",1.01
same,normalized growth,[47],1.01
same,normalized growth,[48],1.03
same,normalized growth,[49],1
same,normalized growth,[50],0.991
same,normalized growth,[51],1.01
same,normalized growth,[52],1.02
same,normalized growth,[53],1.01
same,normalized growth,[54],1.1
same,normalized growth,[55],1.02
same,normalized growth,"S. cerevisiae deletion strains, locus YNL153C, strain GIM3, hits give low values",1.01
same,normalized growth,[56],1.03
same,normalized growth,[57],1.01
same,normalized growth,[58],1.01
same,normalized growth,[59],1.03
same,normalized growth,[60],1.01
same,normalized growth,"S. cerevisiae deletion strains, locus YNL322C, strain KRE1, hits give low values",1.01
same,normalized growth,[61],1.01
same,normalized growth,"S. cerevisiae deletion strains, locus YOL006C, strain TOP1, hits give low values",1.04
same,normalized growth,[62],0.797
same,normalized growth,[63],1.01
same,normalized growth,[64],1
same,normalized growth,[65],1.01
same,normalized growth,[66],1
same,normalized growth,[67],1
same,normalized growth,[68],1.01
same,normalized growth,[69],1.01
same,normalized growth,[70],1.01
same,normalized growth,[71],1.01
same,normalized growth,[72],1.02
same,normalized growth,[73],1.01
same,normalized growth,[74],1.01
same,normalized growth,[75],0.997
C=C1C([C@]2(C)C(CC(=O)OC)[C@@](C)(COC(C)=O)OC(=O)C[C@@H]2OC(C)=O)[C@@H](OC=O)[C@H](OC(=O)C(OC(C)=O)C(C)CC)[C@@]2(C)[C@H](c3ccoc3)CC(=O)C12O (some centres undefined),normalized growth,"S. cerevisiae deletion strains, locus YAL013W, strain DEP1, hits give low values",1.03
same,normalized growth,[1],1.03
same,normalized growth,[2],1.01
same,normalized growth,[3],1.03
same,normalized growth,[4],1.01
same,normalized growth,[5],1.04
same,normalized growth,[6],1.03
same,normalized growth,[7],1.03
same,normalized growth,[8],1.03
same,normalized growth,[9],1.03
same,normalized growth,[10],1.01
same,normalized growth,"S. cerevisiae deletion strains, locus YDR150W, strain NUM1, hits give low values",1.03
same,normalized growth,[11],1.02
same,normalized growth,[12],1.03
same,normalized growth,[13],1.03
same,normalized growth,[14],1.04
same,normalized growth,[15],1.02
same,normalized growth,[16],1.03
same,normalized growth,[17],1.02
same,normalized growth,[18],1.01
same,normalized growth,[19],1.04
same,normalized growth,[20],1.04
same,normalized growth,[21],1.02
same,normalized growth,[22],1.03
same,normalized growth,[23],1.08
same,normalized growth,[24],1.03
same,normalized growth,[25],1.02
same,normalized growth,[26],1.03
same,normalized growth,[27],1.04
same,normalized growth,[28],1.02
same,normalized growth,[29],1.03
same,normalized growth,[30],1
same,normalized growth,[31],1.06
same,normalized growth,[32],1.02
same,normalized growth,[33],1.03
same,normalized growth,[34],1.04
same,normalized growth,[35],1.02
same,normalized growth,[36],1.03
same,normalized growth,[37],1.03
same,normalized growth,[38],0.952
same,normalized growth,[39],1.03
same,normalized growth,[40],1.16 [resistant] (active)
same,normalized growth,[41],1.16 [resistant] (active)
same,normalized growth,"S. cerevisiae deletion strains, locus YKL190W, strain CNB1, hits give low values",1.01
same,normalized growth,[42],1.03
same,normalized growth,[43],1.09
same,normalized growth,[44],1.01
same,normalized growth,[45],1.03
same,normalized growth,[46],1.02
same,normalized growth,"S. cerevisiae deletion strains, locus YLR330W, strain CHS5, hits give low values",1.02
same,normalized growth,[47],1.03
same,normalized growth,[48],1.07
same,normalized growth,[49],1.01
same,normalized growth,[50],1.03
same,normalized growth,[51],1.03
same,normalized growth,[52],1.03
same,normalized growth,[53],1.03
same,normalized growth,[54],1.04
same,normalized growth,[55],1.03
same,normalized growth,[56],1.03
same,normalized growth,[57],1.01
same,normalized growth,[58],1.03
same,normalized growth,[59],1.02
same,normalized growth,[60],1.02
same,normalized growth,[61],1.04
same,normalized growth,[62],1.2
same,normalized growth,[63],1.03
same,normalized growth,[64],1.02
same,normalized growth,[65],1.02
same,normalized growth,[66],1.03
same,normalized growth,[67],1.04
same,normalized growth,[68],1.02
same,normalized growth,[69],1.03
same,normalized growth,[70],1.02
same,normalized growth,[71],1.02
same,normalized growth,[72],1.02
same,normalized growth,[73],1.04
same,normalized growth,[74],1.03
same,normalized growth,[75],1.01
same,normalized growth,"S. cerevisiae strains, strain wild type, hits give low values",1.03
